Test results published in PubChem BioAssay AID743343 (Broad Institute, 2014).
Measured potencies and affinities stand elsewhere. The source made the active and inactive calls. The rule behind the calls is not given here.

Tested on: Drosophila melanogaster bursicon receptor LGR2 (rickets)
Experiment: blockers of bursicon-stimulated LGR2 cAMP reporter – cell-based, HEK293, CRE-luciferase reporter, cherry pick, set 2, dose response (AID 743343)
Settings: bursicon-induced cAMP antagonist; series mostly up to 35 µM; activity change, negative = inhibition: at the top concentration

Row | SMILES | activity change, negative = inhibition
1 | COc1ccc2cc(C#N)c(Nc3cccc(F)c3)nc2c1 | 34.4% (inactive)
2 | C[C@@H]1CN([C@H](C)CO)C(=O)c2c(c3ccccc3n2C)-c2ccccc2CO[C@H]1CN(C)S(=O)(=O)c1cn(C)cn1 | -10.5% (inactive)
3 | CCOC(=O)Nc1ccc(N2CCOCC2)c(S(=O)(=O)Nc2ccc(Cl)cc2)c1 | -36.6% (inactive)
4 | O=C(Cn1ncc(Cl)c(Cl)c1=O)N1CCOCC1 | 7.73% (inactive)
5 | O=c1cc(-c2c(F)c(F)c(F)c(F)c2F)oc2ccccc12 | 37.7% [at 16 µM] (inactive)
6 | COc1ccccc1CN(C)C[C@@H]1OCc2cnnn2CCCC(=O)N([C@H](C)CO)C[C@H]1C | 24.4% (inactive)
7 | c1ccc(COc2cccc(-c3cc4nc(NCCCn5ccnc5)ccn4n3)c2)cc1 | -31.2% (inactive)
8 | O=C(Cc1ccccc1Cl)Nc1cccnc1 | 10.2% (inactive)
9 | CCC(=O)N(C)C[C@H]1Oc2cc(C#CCC(C)C)ccc2S(=O)(=O)N([C@H](C)CO)C[C@@H]1C | -1.03% (inactive)
10 | O=C(c1ccc(CSc2nc3ccncc3[nH]2)cc1)N1CCN(c2cccc(Cl)c2)CC1 | 13.9% (inactive)
11 | Cn1nnnc1SCC(=O)N1CCN(C(=O)c2ccco2)CC1 | 37.6% (inactive)
12 | O=C(c1ccc(F)cc1)N1CC(=O)N2[C@@H](CO)[C@@H](c3ccc(C#CC4CCCC4)cc3)[C@@H]2C1 | -3.09% (inactive)
13 | CC1CN(C(=O)c2cccc(S(=O)(=O)Nc3cc(Cl)ccc3Cl)c2)CC(C)O1 (centres undefined) | 23% (inactive)
14 | CC(C)N(C(=O)COC(=O)c1ccccc1C(=O)c1ccc(Cl)c([N+](=O)[O-])c1)C(C)C | 47% [at 16 µM] (inactive)
15 | C[C@@H]1CN([C@H](C)CO)C(=O)CCCn2nncc2CO[C@H]1CN(C)C(=O)Nc1cccc2ccccc12 | -37.9% (inactive)
16 | CC1CCN(C(=O)c2ccc(S(=O)(=O)Cc3cc(F)ccc3F)c([N+](=O)[O-])c2)CC1 | -11.8% (inactive)
17 | CO[C@H]1CN(C)C(=O)c2ccc(NC(=O)c3ccc(-c4ccccc4)cc3)cc2OC[C@@H](C)NC[C@@H]1C | 12.9% (inactive)
18 | COc1cc(CNCCO)cc(Cl)c1OCc1ccc(Cl)cc1Cl | 1.33% (inactive)
19 | Cc1cccn2c(CNCC3(c4ccccc4)CCCC3)c(C(=O)N3CCOCC3)nc12 | -3.35% (inactive)
20 | COC(=O)c1ccc(Nc2cc(C)nc3ccc(C)cc23)cc1 | -10.3% (inactive)

Row | SMILES | activity change, negative = inhibition
21 | CCc1nnc2cccc(Cl)n12 | 6.38% (inactive)
22 | O=C(CSc1ncnc2[nH]ncc12)Nc1nc(-c2ccc(F)c(F)c2)cs1 | -2.35% (inactive)
23 | Cn1nnnc1Sc1ncnc2scc(-c3ccccc3C(F)(F)F)c12 | -21.3% (inactive)
24 | COc1cccc(C#Cc2ccc([C@@H]3[C@@H](CO)N(C(=O)C4CCC4)[C@H]3C#N)cc2)c1 | -11.3% (inactive)
25 | Cc1cccc(Cn2ncc(Cl)c(Cl)c2=O)c1 | 6.59% (inactive)
26 | CO[C@H]1CN(C)C(=O)c2ccc(NC(=O)C3CC3)cc2OC[C@@H](C)N(C(=O)Cc2ccccn2)C[C@H]1C | -0.993% (inactive)
27 | CN(c1ccccc1)S(=O)(=O)c1cccc(NC(=O)c2cc(=O)c3ccccc3o2)c1 | -24.6% (inactive)
28 | Cc1noc(C)c1S(=O)(=O)Nc1cccc2c1O[C@H](CN(C)C(=O)Nc1ccc(F)cc1)[C@H](C)CN([C@H](C)CO)C2=O | 1.54% (inactive)
29 | COc1ccc(-c2noc(CCC(=O)N3CCN(c4ccc(Cl)cc4)CC3)n2)cc1 | 33.7% (inactive)
30 | CCn1cc(S(=O)(=O)Nc2cccnc2)cn1 | 61.7% (inactive)
31 | C[C@@H]1CN([C@@H](C)CO)C(=O)c2cccc(NC(=O)Nc3ccc(C(F)(F)F)cc3)c2O[C@H]1CN(C)C(=O)Nc1cccc2ccccc12 | -26.2% (inactive)
32 | CC(C)CCNC(=O)C(c1ccc(O)cc1)N(Cc1cccs1)C(=O)C1COc2ccccc2O1 (centres undefined) | -52.9% (inactive)
33 | C[C@@H]1CN([C@H](C)CO)C(=O)c2cc(NC(=O)Nc3cccc4ccccc34)ccc2O[C@@H]1CN(C)C(=O)Nc1ccccc1 | -8.77% (inactive)
34 | O=C(O)CSc1cc(NS(=O)(=O)c2cccc([N+](=O)[O-])c2)c2ccccc2c1O | -26.4% (inactive)
35 | CO[C@@H]1CN(C)C(=O)c2ccc(NC(=O)C3CC3)cc2OC[C@@H](C)NC[C@@H]1C | -7.47% (inactive)
36 | COc1ccccc1C=NNC(=O)c1ccncc1 | 17% (inactive)
37 | COc1ccc(NC(=O)Nc2ccc3c(c2)CC(=O)N([C@@H](C)CO)C[C@@H](C)[C@H](CN(C)Cc2ccncc2)O3)cc1 | -21.7% (inactive)
38 | Cc1ccnc(N2C(=O)c3ccccc3C2Nc2ccc3c(c2)OCCO3)c1 (centres undefined) | -7.03% (inactive)
39 | Cn1c(=O)c2cc(NC(=O)NCc3ccccc3)ccc2n1C/C=C/c1ccccc1 | 0.394% (inactive)
